Assay results from ChEMBL document CHEMBL1961873, “Compounds: GSK PKIS; Assays: Nanosyn kinase panel” (2012).

Columns and labels:
[1] = tested on: Tyrosine-protein kinase ABL1 (Homo sapiens), P00519 [T315I]; details: at 1 µM
[2] = tested on: Tyrosine-protein kinase ABL1 (Homo sapiens), P00519 [Y253F]; details: at 0.1 µM
[3] = tested on: Tyrosine-protein kinase ABL1 (Homo sapiens), P00519 [Y253F]; details: at 1 µM
[4] = biological target: Tyrosine-protein kinase ABL1 (Homo sapiens) (UniProt P00519); details: at 0.1 µM
[5] = biological target: Tyrosine-protein kinase ABL1 (Homo sapiens) (UniProt P00519); details: at 1 µM
[6] = biological target: ALK tyrosine kinase receptor (Homo sapiens) (UniProt Q9UM73); details: at 0.1 µM
[7] = biological target: ALK tyrosine kinase receptor (Homo sapiens) (UniProt Q9UM73); details: at 1 µM
[8] = biological target: Tyrosine-protein kinase ABL2 (Homo sapiens) (UniProt P42684); details: at 0.1 µM
[9] = biological target: Tyrosine-protein kinase ABL2 (Homo sapiens) (UniProt P42684); details: at 1 µM
[10] = biological target: Tyrosine-protein kinase receptor UFO (Homo sapiens) (UniProt P30530); details: at 0.1 µM;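 note: values are mean percent inhibition of AXL from the GSK PKIS screen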
Chain of Tyrosine-protein kinase receptor UFO (Homo sapiens) (P30530 whole entry): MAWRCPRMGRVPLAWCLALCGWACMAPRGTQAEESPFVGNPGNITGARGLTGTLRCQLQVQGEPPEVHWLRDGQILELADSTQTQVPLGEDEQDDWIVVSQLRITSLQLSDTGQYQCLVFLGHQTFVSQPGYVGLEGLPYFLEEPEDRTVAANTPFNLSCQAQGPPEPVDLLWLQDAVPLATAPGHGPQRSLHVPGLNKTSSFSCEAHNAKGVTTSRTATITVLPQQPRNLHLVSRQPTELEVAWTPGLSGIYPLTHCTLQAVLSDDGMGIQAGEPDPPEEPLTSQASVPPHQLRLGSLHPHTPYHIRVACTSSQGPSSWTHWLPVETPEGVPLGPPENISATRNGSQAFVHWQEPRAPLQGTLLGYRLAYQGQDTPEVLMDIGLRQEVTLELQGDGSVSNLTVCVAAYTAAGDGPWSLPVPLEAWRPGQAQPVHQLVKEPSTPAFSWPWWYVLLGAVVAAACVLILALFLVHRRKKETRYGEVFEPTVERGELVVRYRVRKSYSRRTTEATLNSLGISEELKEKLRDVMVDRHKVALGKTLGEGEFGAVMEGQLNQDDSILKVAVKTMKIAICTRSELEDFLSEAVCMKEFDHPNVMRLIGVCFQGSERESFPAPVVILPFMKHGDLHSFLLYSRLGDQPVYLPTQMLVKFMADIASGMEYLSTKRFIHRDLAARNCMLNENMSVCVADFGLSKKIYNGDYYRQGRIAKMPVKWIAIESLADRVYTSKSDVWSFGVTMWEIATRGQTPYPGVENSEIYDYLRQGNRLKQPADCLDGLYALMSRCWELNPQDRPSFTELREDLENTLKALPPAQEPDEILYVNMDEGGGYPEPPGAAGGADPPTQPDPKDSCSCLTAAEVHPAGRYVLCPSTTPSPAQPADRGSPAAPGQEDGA

Chain of ALK tyrosine kinase receptor (Homo sapiens) (Q9UM73 19-1620 limits assumed): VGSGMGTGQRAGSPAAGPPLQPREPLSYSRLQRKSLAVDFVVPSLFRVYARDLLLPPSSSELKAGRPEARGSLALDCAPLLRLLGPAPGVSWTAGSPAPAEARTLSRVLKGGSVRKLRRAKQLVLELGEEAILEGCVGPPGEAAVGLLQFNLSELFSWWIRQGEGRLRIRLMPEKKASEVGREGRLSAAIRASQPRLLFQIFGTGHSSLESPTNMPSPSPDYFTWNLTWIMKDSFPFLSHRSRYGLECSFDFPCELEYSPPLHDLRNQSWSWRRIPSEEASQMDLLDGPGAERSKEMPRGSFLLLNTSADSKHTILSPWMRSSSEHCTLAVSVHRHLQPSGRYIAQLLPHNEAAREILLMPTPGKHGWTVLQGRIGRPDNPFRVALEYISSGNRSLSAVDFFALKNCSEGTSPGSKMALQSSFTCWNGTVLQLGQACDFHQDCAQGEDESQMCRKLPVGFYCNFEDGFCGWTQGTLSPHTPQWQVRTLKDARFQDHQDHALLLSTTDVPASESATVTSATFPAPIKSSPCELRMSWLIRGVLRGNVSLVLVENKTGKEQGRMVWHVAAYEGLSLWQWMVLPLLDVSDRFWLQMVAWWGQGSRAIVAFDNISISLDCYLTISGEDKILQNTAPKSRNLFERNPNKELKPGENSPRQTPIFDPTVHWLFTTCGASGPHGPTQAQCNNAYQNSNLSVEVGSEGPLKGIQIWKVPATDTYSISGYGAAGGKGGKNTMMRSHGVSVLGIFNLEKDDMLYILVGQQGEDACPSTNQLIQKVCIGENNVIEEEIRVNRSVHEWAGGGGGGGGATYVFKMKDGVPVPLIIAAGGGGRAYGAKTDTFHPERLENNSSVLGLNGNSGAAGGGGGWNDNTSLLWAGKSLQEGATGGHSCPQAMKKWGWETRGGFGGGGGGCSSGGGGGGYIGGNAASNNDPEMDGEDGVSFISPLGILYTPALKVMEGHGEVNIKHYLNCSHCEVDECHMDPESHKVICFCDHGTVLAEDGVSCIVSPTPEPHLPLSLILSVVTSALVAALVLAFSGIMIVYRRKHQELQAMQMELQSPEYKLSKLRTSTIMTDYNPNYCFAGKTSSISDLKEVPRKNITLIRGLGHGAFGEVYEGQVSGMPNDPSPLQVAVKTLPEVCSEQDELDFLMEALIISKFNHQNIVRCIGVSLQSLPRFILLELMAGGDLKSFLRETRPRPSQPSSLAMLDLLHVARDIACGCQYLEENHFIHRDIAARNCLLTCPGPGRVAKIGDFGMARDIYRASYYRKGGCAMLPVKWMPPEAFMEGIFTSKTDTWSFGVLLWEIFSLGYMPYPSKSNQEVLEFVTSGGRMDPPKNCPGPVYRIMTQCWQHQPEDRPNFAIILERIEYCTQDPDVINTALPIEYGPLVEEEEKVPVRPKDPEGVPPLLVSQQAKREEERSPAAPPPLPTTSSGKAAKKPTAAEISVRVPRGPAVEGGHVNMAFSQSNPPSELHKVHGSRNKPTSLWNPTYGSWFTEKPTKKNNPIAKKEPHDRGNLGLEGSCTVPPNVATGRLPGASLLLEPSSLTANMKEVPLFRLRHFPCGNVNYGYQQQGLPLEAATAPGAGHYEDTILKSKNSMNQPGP
Chain of Tyrosine-protein kinase ABL2 (Homo sapiens) (P42684 whole entry): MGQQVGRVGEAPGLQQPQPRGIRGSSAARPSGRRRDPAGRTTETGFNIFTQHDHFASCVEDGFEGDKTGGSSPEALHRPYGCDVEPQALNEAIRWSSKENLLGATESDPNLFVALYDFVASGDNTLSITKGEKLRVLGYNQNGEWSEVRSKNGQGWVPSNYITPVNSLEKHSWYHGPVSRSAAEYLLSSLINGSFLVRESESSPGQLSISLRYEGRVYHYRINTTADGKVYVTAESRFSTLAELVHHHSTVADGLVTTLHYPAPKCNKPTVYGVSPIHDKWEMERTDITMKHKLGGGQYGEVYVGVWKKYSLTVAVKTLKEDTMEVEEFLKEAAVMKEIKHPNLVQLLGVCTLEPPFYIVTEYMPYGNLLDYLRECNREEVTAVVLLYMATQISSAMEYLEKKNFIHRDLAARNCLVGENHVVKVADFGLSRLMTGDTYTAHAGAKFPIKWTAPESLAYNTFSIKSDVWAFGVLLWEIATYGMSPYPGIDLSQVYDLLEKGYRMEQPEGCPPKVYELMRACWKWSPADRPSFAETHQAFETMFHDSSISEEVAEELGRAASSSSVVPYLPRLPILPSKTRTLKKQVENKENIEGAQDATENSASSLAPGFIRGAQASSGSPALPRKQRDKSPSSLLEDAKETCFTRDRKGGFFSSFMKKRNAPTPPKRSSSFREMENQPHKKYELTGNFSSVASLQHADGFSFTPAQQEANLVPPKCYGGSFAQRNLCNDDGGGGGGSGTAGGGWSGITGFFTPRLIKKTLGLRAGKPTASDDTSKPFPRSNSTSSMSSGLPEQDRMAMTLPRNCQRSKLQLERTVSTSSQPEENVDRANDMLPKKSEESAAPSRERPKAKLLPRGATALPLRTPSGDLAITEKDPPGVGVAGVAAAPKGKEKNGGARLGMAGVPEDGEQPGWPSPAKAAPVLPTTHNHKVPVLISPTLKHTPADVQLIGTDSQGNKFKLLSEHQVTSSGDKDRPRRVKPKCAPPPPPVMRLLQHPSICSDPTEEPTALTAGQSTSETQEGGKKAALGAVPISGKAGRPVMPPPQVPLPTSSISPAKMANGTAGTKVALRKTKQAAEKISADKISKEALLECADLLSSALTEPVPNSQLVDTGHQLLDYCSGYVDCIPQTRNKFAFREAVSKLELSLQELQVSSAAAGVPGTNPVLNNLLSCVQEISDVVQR

Row | SMILES | inhibition [1] | inhibition [2] | inhibition [3] | inhibition [4] | inhibition [5] | inhibition [6] | inhibition [7] | inhibition [8] | inhibition [9] | inhibition [10]
1 | COc1cccc(-n2ncc3c(N/N=C/c4ccc(C)cc4)ncnc32)c1 | 23.2% | 31.8% | 76.1% | 13% | 62.1% | 12.4% | 22.3% | 64.2% | 40.5% | -3.91%
2 | NS(=O)(=O)c1ccc(N/N=C2\C(=O)Nc3ccc(Cl)cc32)cc1 | 11.8% | 1.42% | 11.1% | 2.16% | 10.6% | 1.16% | 5.53% | 5.17% | 11.6% | -1.64%
3 | Cc1cc(-c2ccccn2)cc(C)c1/C=C/c1cncc(-c2nn[nH]n2)c1 | 1.41% | 0.95% | 5.04% | 7.78% | 13% | 3.44% | 5.05% | 5.89% | 20.2% | -5.03%
4 | Oc1cccc(-c2nc(-c3ccccc3)[nH]c2-c2ccncc2)c1 | 8.47% | 11.9% | 44.9% | 8.48% | 43.3% | 3.1% | 4.75% | 13.2% | 50.8% | -4.03%
5 | COc1ccc2ncnc(Nc3ccc(OCc4ccccc4)cc3)c2c1 | 3.21% | 2.03% | 1.02% | 1.65% | 4.79% | 0.66% | 0.87% | 2.72% | 4.53% | -3.58%
6 | NS(=O)(=O)c1ccc(Nc2cc(-c3cccc(O)c3)n[nH]2)cc1 | 7.24% | 6.94% | 11.8% | 5.23% | 11.4% | 3.58% | 7.98% | 5.93% | 6.81% | 
7 | CN(C)C(=O)O[C@@H]1CN[C@@H](C#Cc2cc3ncnc(Nc4ccc(OCc5cccc(F)c5)c(Cl)c4)c3s2)C1 | -0.07% | 1.53% | 3.44% | 1.35% | 6.2% | 1.27% | 1.3% | 1.71% | 8.08% | -0.96%
8 | NC(=O)c1cccc(Nc2nccc(Nc3cccc(F)c3)n2)c1 | 17.1% | 12.8% | 63.8% | 11.6% | 55.6% | 0.23% | 10.1% | 11.5% | 51.9% | -1.82%
9 | c1ccc(Cc2nc3ccc(Nc4ncnc5ccccc45)cc3[nH]2)cc1 | 4.4% | 5.92% | 6.3% | 4.49% | 11.3% | 1.23% | 5.36% | 2.8% | 9.97% | -5.03%
10 | O=C1Nc2ccccc2/C1=C/Nc1ccc2[nH]c(=O)[nH]c2c1 | 23.7% | 9.65% | 23.3% | 8.95% | 25.8% | 2.88% | 16.4% | 7.75% | 19.4% | -8.65%
11 | O=C(Nc1ccc(Oc2ccc3[nH]c(NC(=O)c4ccco4)nc3c2)cc1)Nc1cc(C(F)(F)F)ccc1F | 94.4% | 38% | 84% | 27.9% | 72.2% | -1.81% | 7.58% | 35.6% | 66.4% | 16.1%
12 | CC(C)c1ccc(Nc2nccc(-c3cnn4ncccc34)n2)cc1 | 10.6% | 4.68% | 10% | 3.33% | 13.3% | 4.56% | 23.7% | 4.44% | 10.6% | -4.19%
13 | CN(c1ccc(NC(=O)Nc2ccc(OC(F)(F)F)cc2)cc1)c1ccnc(Nc2cccc(S(N)(=O)=O)c2)n1 | 86.2% | 39.2% | 81.5% | 14.3% | 71% | 1.46% | 4.22% | 20.2% | 71.9% | -2.29%
14 | Nc1ccc(C#Cc2cncnc2Nc2ccc(OCc3cccc(F)c3)c(Cl)c2)cc1 | 1.84% | 1.89% | 2.12% | 3.72% | 4% | 3.7% | 3.34% | 3.43% | 4.12% | -4.2%
15 | CCCN1CCCC(c2ccc(Nc3nc(Nc4cc(F)ccc4C(N)=O)c4cc[nH]c4n3)c(OC)c2)C1 (stereo not drawn) | 12.1% | 4.98% | 9.67% | 3.75% | 9.3% | 98.2% | 86.3% | 2.38% | 3.99% | 9.62%
16 | COC(=O)Nc1nc2cc(Oc3ccc(NC(=O)Nc4cccc(Br)c4)cc3)ccc2[nH]1 | 44.6% | 7.87% | 16.5% | 6.66% | 19% | 2.06% | 3.65% | 16.1% | 34.4% | -0.21%
17 | COc1cccc(-n2nc(C)c3c(N/N=C(\C)c4ccncc4)ncnc32)c1 | -0.56% | 1.07% | 4.85% | 3.36% | 9.11% | 0.43% | 1.35% | -0.17% | 5.82% | -2.14%

Row | SMILES | inhibition [1] | inhibition [2] | inhibition [3] | inhibition [4] | inhibition [5] | inhibition [6] | inhibition [7] | inhibition [8] | inhibition [9] | inhibition [10]
18 | COc1ccc(-c2nn3ncccc3c2-c2ccnc(Nc3cccc(C(F)(F)F)c3)n2)cc1 | 5.9% | 1.53% | 5.56% | 5.5% | 4% | 3.3% | 5.15% | 2.28% | 6.55% | -4.48%
19 | CN(C)C(=O)O[C@H]1CN[C@H](C#Cc2cc3ncnc(Nc4ccc(OCc5cccc(F)c5)c(Cl)c4)c3s2)C1 | 1.25% | 4.89% | 4.19% | 3.76% | 8.35% | 2.82% | 5.03% | 3.49% | 6.24% | -3.4%
20 | CN(C)CCCn1c(-c2nonc2N)nc2cnccc21 | 1.3% | 2.05% | 4.68% | 2.69% | 4.71% | 2.82% | 4.63% | 3.56% | -5.79% | -7.29%
21 | CN1CCN(C(=O)c2ccc(NC(=O)Nc3ccc(N(C)c4ccnc(Nc5ccc(CS(C)(=O)=O)cc5)n4)cc3)cc2)CC1 | 61.5% | 8.21% | 48.1% | 9.79% | 43.9% | 1.71% | 10.3% | 21.9% | 56.5% | -3.75%
22 | Cc1ccc(C(=O)NC2CC2)cc1-c1ccc2[nH]ncc2c1 | 2.89% | -1.37% | 0.48% | -0.56% | 0.77% | -1.6% | -1.66% | -1.18% | 0.73% | 3.54%
23 | FC(F)(F)c1ccc(-c2nn3ncccc3c2-c2ccnc(Nc3ccc4c(c3)OCCO4)n2)cc1 | 9.38% | 0.98% | 7.07% | 5.3% | 13.7% | -1.39% | 1.59% | 5.58% | 9.47% | 8.69%
24 | COc1cc2ncn(-c3cc(OCc4ccccc4S(C)(=O)=O)c(C#N)s3)c2cc1OC | 32.6% | 13.8% | 48.8% | 9.66% | 49% | 4.25% | 9.85% | 4.77% | 18% | 
25 | C[C@@H](Oc1cc(-n2cnc3ccc(OCC4CCN(C)CC4)cc32)sc1C(N)=O)c1ccccc1C(F)(F)F | 13.7% | -1.07% | 1.43% | 0.74% | 2.7% | 1.57% | 20.8% | 0.15% | 3.87% | 3.82%
26 | COc1cc(Nc2nccc(-c3cnn4ncccc34)n2)cc(OC)c1 | 40.3% | 13.7% | 59.6% | 9.67% | 62.7% | 5.68% | 44.8% | 10.5% | 69.6% | 2%
27 | Cc1ccc2c(-c3ccnc(Nc4cccc(C(F)(F)F)c4)n3)c(-c3ccccc3)nn2n1 | 20.8% | 12.2% | 53.3% | 7.07% | 36.1% | 3.25% | 3.77% | -9.35% | 33.7% | -5.69%
28 | CN(C)c1cc2c(Nc3ccc4c(cnn4Cc4ccccc4)c3)ncnc2cn1 | -1.27% | 1.19% | 3.05% | 2.46% | 5.43% | 2.86% | 4.13% | 1.06% | 8.48% | -6.03%
29 | O=S(=O)(CCOCc1ccc(-c2ccc3ncnc(Nc4ccc(OCc5cccc(F)c5)c(Cl)c4)c3c2)o1)c1ccccc1 | 0.23% | 1.1% | 1.05% | 2.88% | 5.13% | 0.65% | 3.74% | 2.62% | 6.65% | -0.96%
30 | Cc1cc(Cl)cc2c1NC(=O)C2=NNc1ccc(S(N)(=O)=O)cc1 | 4.99% | 3.5% | 6.19% | 2.11% | 7.99% | 0.72% | 1.88% | 3.13% | 7.59% | -3.23%
31 | CC(C)c1ccc2c(c1)NC(=O)/C2=N/Nc1ccc(S(N)(=O)=O)cc1 | 6.52% | 4.59% | 28.8% | 6.22% | 32.8% | -0.35% | 2.81% | 3.65% | 25.7% | -0.26%
32 | CCS(=O)(=O)c1ccc(OC)c(Nc2ncc(-c3cccc(OC)c3)o2)c1 | 26.5% | 48.5% | 86.3% | 29.8% | 77.7% | 2.9% | 8.1% | 27.3% | 72.6% | -3.48%
33 | CS(=O)(=O)Nc1cccc(-c2ccc3c(NC(=O)C4CC4)n[nH]c3c2)c1 | 30.6% | 1.55% | 11.8% | 1.81% | 17.9% | 0.61% | 1.09% | 2.46% | 3.55% | 0.1%
